This excerpt belongs to a sample that is enriched for hits.
Cruzain Triton: cruzain (T. cruzi) inhibition with detergent; purified cruzain, Z-FR-AMC fluorescence, 0.01% Triton; Potency, µM, without a hit: max response, negative = inhibition, usual class: inhibitors; 200,000 compounds, 0.43% hits; AID 1478;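 note: plate controls were neutral wells for no effect and buffer without enzyme for full effect; nearly all actives have a fitted effect of over 40% in size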
Target sequence (P25779 123-467 limits assumed): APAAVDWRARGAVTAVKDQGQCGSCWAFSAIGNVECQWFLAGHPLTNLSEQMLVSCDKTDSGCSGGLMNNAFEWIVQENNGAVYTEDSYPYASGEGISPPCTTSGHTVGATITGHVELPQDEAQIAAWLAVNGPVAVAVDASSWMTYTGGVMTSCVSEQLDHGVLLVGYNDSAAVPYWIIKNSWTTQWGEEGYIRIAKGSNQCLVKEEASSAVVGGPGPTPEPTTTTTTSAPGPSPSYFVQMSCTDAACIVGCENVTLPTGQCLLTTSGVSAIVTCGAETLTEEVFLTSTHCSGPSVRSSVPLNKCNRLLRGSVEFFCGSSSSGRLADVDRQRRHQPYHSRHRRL
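Read-out: AMC fluorescence (360 nm excitation, 450 nm emission), four reads over 2 min, first-to-third difference used. Conditions: cruzain 1.5 nM, Z-FR-AMC 2 uM, pH 5.5 acetate, 5 mM DTT, 0.01% Triton X-100.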
Cruzain noTriton: blocks cruzain activity in detergent-free assay; P25779; purified cruzain, Z-FR-AMC fluorescence, no detergent; Potency, µM, for the others: max response, negative = inhibition, actives largely listed as inhibitors; 200,000 compounds, 2.3% hits; AID 1476;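 note: plate controls were enzyme without inhibitor for no effect and buffer without enzyme for full effect; nearly all actives have a fitted effect of over 40% in size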
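Detergent-free condition (0.00005% Triton X-100) in acetate buffer pH 5.5 with DTT. 1.5 nM enzyme and compound were pre-mixed 15 min, then 2 uM Z-FR-AMC substrate added; reaction progress from fluorescence change between first and third reads (60 s).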
Giardia FBPA inh: inhibitors of Giardia lamblia fructose-1,6-bisphosphate aldolase; A8B2U2; purified Giardia FBPA; Potency, µM (series often up to 59.6 µM), for the others: at the highest dose activity, negative = inhibition, most hits filed as inhibitors; 290,000 compounds, 0.71% hits; AID 2451; note: nearly all actives have a fitted effect of over 55% in size
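Giardia FBPA (40 nM reagent) was preincubated 10 min at RT with compound (up to 57.5 uM final), then substrate plus GAPDH/TPI/NAD/arsenate coupling system with diaphorase/resazurin was added; resorufin fluorescence (525/598 nm) was read after 20 min.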
Numbers without * were called inactive; [ ] = another dose, or the depositor's remark. Calls come from the whole dose curve; as a rule, active = well fitted curve in the direction sought with a large enough effect; inconclusive = small, poorly fitted or top-dose-only effect, or another doubt; inactive = no such curve, though single readings can be large; an effect the other way counts as inactive or inconclusive. Unless noted, % is set by controls: 0 for no effect and ±100 for the full control effect; potency is the fitted concentration of half-maximal effect.

Screening N#C/C(=C\c1ccc2c(c1)OCO2)C(N)=S returned Giardia FBPA inh -18%.
Cc1cc(C)c(-c2n[nH]c3c2C(c2ccccc2F)N(Cc2ccco2)C3=O)c(O)c1 (stereo not given) was read as Cruzain Triton -13% and Cruzain noTriton inconclusive.
COC(=O)Cn1c(=NC(=O)c2nc3ccccc3s2)sc2cc(S(C)(=O)=O)ccc21 was read as Cruzain Triton -8%, Cruzain noTriton 17% and Giardia FBPA inh 1%.
Screening O=C1/C(=C\c2ccco2)SC(=S)N1C1CCCCC1 returned Giardia FBPA inh -6%.
CC(=O)c1ccc(Sc2nnnn2-c2ccccc2)c([N+](=O)[O-])c1 was read as Cruzain Triton 0%, Cruzain noTriton 1% and Giardia FBPA inh 2%.
For Cc1ccccc1NC(=O)Cn1nnc(S(=O)(=O)c2ccc(C(C)(C)C)cc2)c1N the results were Cruzain Triton -11%, Cruzain noTriton 7.9µM* and Giardia FBPA inh 4%.
Screening Cc1ccc2c(nc3s/c(=C/c4cccs4)c(=O)n32)c1C returned Cruzain Triton -2%, Cruzain noTriton 16µM* and Giardia FBPA inh 2%.
Cc1ccc(NC(=O)Cn2c(=O)n(Cc3ccc4c(c3)OCO4)c(=O)c3ccccc32)cc1 was read as Cruzain Triton -3% and Cruzain noTriton 5%.
Screening O=C(CNC(=O)c1ccco1)OCN1C(=O)c2ccccc2C1=O returned Cruzain Triton 20µM*, Cruzain noTriton inconclusive and Giardia FBPA inh 0%.
Cc1ccc(S(=O)(=O)c2c(COC(=O)c3ccccc3Cl)c(-c3ccccc3)nn2C)cc1 was read as Cruzain Triton 3%, Cruzain noTriton 20µM* and Giardia FBPA inh -1%.
`COc1ccccc1CCn1c(=O)c(-c2cccc(Cl)c2)nc2cncnc21` gave Cruzain Triton 1%, Cruzain noTriton -7% and Giardia FBPA inh -5%.
Screening CC(=O)Nc1ccc(NC(=O)c2ccc3c(c2)N(Cc2cccc(Cl)c2)C(=O)c2ccccc2S3(=O)=O)cc1 returned Cruzain Triton -5% and Cruzain noTriton -20%.
CCOC(=O)c1c(NC(=O)Nc2ccc(Cl)cc2)sc(C)c1C was read as Cruzain Triton -1%, Cruzain noTriton 25µM* and Giardia FBPA inh 0%.
For CCc1nn(CC(=O)N2CCCCC2)c(=O)c2cc3sccc3n12 the results were Cruzain Triton -1% and Cruzain noTriton -2%.
For Cc1nc2cc(C(=O)OCC(=O)Nc3cccc(Cl)c3)ccc2n1-c1ccccc1 the results were Cruzain Triton -7%, Cruzain noTriton 25µM* and Giardia FBPA inh 11%.
`CN(c1ccccc1)S(=O)(=O)c1ccc(NC(=O)c2ccc(-c3ccccc3)cc2)cc1` gave Cruzain Triton 3%, Cruzain noTriton 25µM* and Giardia FBPA inh -3%.
For COc1cccc(NC(=S)NCCC(c2ccccc2)c2ccccc2)c1 the results were Cruzain Triton -3%, Cruzain noTriton -9% and Giardia FBPA inh 4%.
CN1CCN(S(=O)(=O)c2cccc(C(=O)Nc3sc4c(c3C(N)=O)CCCC4)c2)CC1 was read as Cruzain Triton inconclusive, Cruzain noTriton 13µM* and Giardia FBPA inh -3%.
For CCCn1ccc2c(OCC(=O)NCc3ccc(C)cc3)cccc2c1=O the results were Cruzain Triton -4% and Cruzain noTriton -11%.
COc1ccccc1/C=N/NC(=O)c1ccc(NC(=O)c2cccc([N+](=O)[O-])c2)cc1 was read as Giardia FBPA inh -3%.
O=C(O)CC12C[C@H]3C[C@@H](CC(O)(C3)C1)C2 was read as Cruzain Triton 5% and Cruzain noTriton 2%.
O=C1N=C(N2CCN(c3ccccc3)CC2)S/C1=C/c1cccs1 was read as Cruzain Triton -16%, Cruzain noTriton -23% and Giardia FBPA inh -5%.
`c1ccc(CCN2CCOCC2)nc1` gave Cruzain Triton 0% and Cruzain noTriton 7%.
For Cc1ccc(CCC(=O)Nc2ncc(Cc3cccc(Cl)c3Cl)s2)o1 the results were Cruzain Triton 1%, Cruzain noTriton 13µM* and Giardia FBPA inh 4%.
Screening CCCCCCC(=O)N=Nc1c(O)[nH]c2ccc([N+](=O)[O-])cc12 returned Cruzain Triton -3%, Cruzain noTriton 25µM* and Giardia FBPA inh 8%.
For Cc1cccc(-n2c(C)cc(C(=O)C(=O)Nc3ccccc3F)c2C)c1C the results were Cruzain Triton -16% and Cruzain noTriton -28%.
`COc1cc(Nc2ncc3c(n2)CCN(Cc2cc(Br)cs2)C3)cc(OC)c1` gave Cruzain Triton -8% and Cruzain noTriton 25µM*.
For COC(=O)C1=C[C@@H](C(=O)OC)C2C3=C(C(=O)[C@]2(C)NC(=O)c2ccccc2)[C@H](C)n2c(=O)n(C)c(=O)n2[C@@H]3C1 (stereo not given in full) the results were Giardia FBPA inh 3%.
Screening O=C(N/N=C/c1ccc([N+](=O)[O-])s1)c1ccccc1 returned Giardia FBPA inh -3%.
For COc1cc(NC(=S)NCCC(c2ccccc2)c2ccccc2)cc(OC)c1 the results were Cruzain Triton -10%, Cruzain noTriton 32µM* and Giardia FBPA inh -8%.
For COc1ccc(CNC(=O)c2ccc3c(c2)N(Cc2cccc(Cl)c2)C(=O)c2ccccc2S3)c(OC)c1 the results were Cruzain Triton 0% and Cruzain noTriton 13µM*.
Screening COc1ccc(-n2c(=O)cnc3cnc(N(C)C)nc32)cc1 returned Cruzain Triton -6%, Cruzain noTriton -2% and Giardia FBPA inh 1%.
O=C(/C=C/c1ccc(O)cc1)c1ccccc1 was read as Giardia FBPA inh 8%.
For O=C(COC(=O)CNC(=O)c1cccc(F)c1)NCCC1=CCCCC1 the results were Cruzain Triton 16µM*, Cruzain noTriton 13µM* and Giardia FBPA inh 2%.
For O=C(/C=C/c1ccc2ccccc2c1)c1ccoc1 the results were Cruzain Triton 6%, Cruzain noTriton 20µM* and Giardia FBPA inh 4%.
OC(COc1ccccc1Cl)CN1CCN(CC(O)COc2ccccc2Cl)CC1 (stereo not given) was read as Cruzain Triton -5%, Cruzain noTriton 8% and Giardia FBPA inh 3%.
Screening Cc1ccccc1CNC(=O)Cc1csc2ccccc12 returned Cruzain Triton -8% and Cruzain noTriton -2%.

High-throughput results deposited in PubChem BioAssay by National Center for Advancing Translational Sciences (NCATS).
